mHTT-CaM PPI inh – disrupts binding of mutant huntingtin to calmodulin | P42858 | AlphaScreen His-mHTT/GST-CaM binding, luminescence | inhibition, % at 15 µM | hit rate 3.6% among 190,000 | AID 1671202
Pf apPOL block – Pf-apPOL DNA polymerase inhibition | Recombinant Pf-apPOL, molecular beacon fluorescence, 1.5 h | inhibition, % at 10 µM | hit rate 0.25% among 210,000
Large screens that a line does not name were inactive. Only some compounds are listed: those with a hit (about 3.5% of all), similar ones and a draw of the others. Cut-off read from the data, not from the text of the source: active = inhibition above about 50%; inactive = the rest.

CC(C)CC(C)NC(=O)c1cc(N2CCOCC2)nc2ccccc12 (centres undefined)	none
CC(c1ccccc1)C(CC(=O)O)C(=O)Nc1ccccc1 (centres undefined)	none
CCn1cc2c3c(cccc31)CN(C(=O)Cc1cccc(F)c1)CC2	mHTT-CaM PPI inh 66.0
Cc1cc(O)ccc1NC(=O)Cc1ccccc1	none
Cc1noc(-c2ccccc2Cl)c1C(=O)NCCc1ccc(F)cc1	mHTT-CaM PPI inh 55
CCN(CC)Cc1cc(Cl)c2cccnc2c1O	mHTT-CaM PPI inh 100
O=C(c1cc(F)ccc1F)N1CCC(CCOCc2ccc(F)cc2)CC1	none
O=c1[nH]c2ccc(Br)cc2c(-c2ccccc2)c1C1=NOC(c2ccccc2)C1 (centres undefined)	none
CC(=O)N1CC(=O)NC(=Cc2cccnc2)C1=O	Pf apPOL block 52 (no result: mHTT-CaM PPI inh)
CC(C)C1C(=O)N(Cc2cn(Cc3ccco3)nn2)CCS(=O)(=O)N1Cc1ccc(-c2ccc(Cl)cc2)cc1 (centres undefined)	none
Cc1ccc(NC(=O)c2cc([N+](=O)[O-])ccc2NCCO)cc1Cl	none
CCC(=O)N1CCc2sc(S(=O)(=O)Nc3ccc(C)c(C)c3)cc2C1	none
CN(c1cccc(F)c1)c1cc2c(c3c1ccn3C)C1CCC2O1 (centres undefined)	mHTT-CaM PPI inh 93
O=C1CSC(c2cccc([N+](=O)[O-])c2)N1c1ccc(F)cc1F (centres undefined)	none
O=[N+]([O-])c1cccc(N2COc3ccc(Cl)cc3C2)c1	mHTT-CaM PPI inh 54
Cc1ccc(C2=N/C(=C\c3cccc(Br)c3)C(=O)O2)cc1[N+](=O)[O-]	mHTT-CaM PPI inh 51.0
CC(=O)N1N=C(c2c(-c3ccccc3)c3cc(Cl)ccc3[nH]c2=O)CC1c1ccc(Cl)cc1 (centres undefined)	mHTT-CaM PPI inh 100
O=C1CC(c2ccccc2)CC(O)=C1C=Nc1cc(Br)ccc1O (centres undefined)	none
CCCCCC(=O)Nc1ncc2c(n1)CC(c1cc(OC)c(OC)c(OC)c1)CC2=O (centres undefined)	Pf apPOL block 82
COc1ccc(C=C2Oc3c(ccc4c3CN(Cc3ccncc3)CO4)C2=O)cc1OC	none
CC(C)C(=O)NC1CCc2[nH]c3ccc(Br)cc3c2C1 (centres undefined)	mHTT-CaM PPI inh 53.2
CSc1ccc(C(=O)O)s1	Pf apPOL block 88
O=C1CCCC(=O)N1c1ccc(N2CCC(O)(c3cccc(C(F)(F)F)c3)CC2)c([N+](=O)[O-])c1	mHTT-CaM PPI inh 93.0
COc1ccccc1NC(=O)c1c(NC(=O)c2ccco2)sc2c1CCCC2	none
N#Cc1c(-n2ncnc2-c2ccc3c(c2)OCO3)sc2c1CCCCC2	none
O=C(NCCOC12CC3CC(CC(C3)C1)C2)c1cc2ccccc2oc1=O	none
Cc1ccc(C)c(NC(=O)C2CC(=O)N(c3cccc([N+](=O)[O-])c3)C2)c1 (centres undefined)	none
Cc1nc2sccn2c(=O)c1NC(=O)c1ccccc1	none
O=C(C1CCCN(c2nccc3sccc23)C1)N1CCN(c2ccc(F)cc2)CC1 (centres undefined)	mHTT-CaM PPI inh 95
CCN1CCN(Cc2c(O)ccc3c2OC(=Cc2cc(Cl)cc4c2OCOC4)C3=O)CC1	mHTT-CaM PPI inh 55
O=C(Cc1c[nH]c2ccccc12)N1CCc2nc3cc[nH]n3c(=O)c2C1	none
COc1cc2c(cc1OC)C(COc1ccc(F)cc1)N(C(=O)c1ccc(F)cc1)CC2 (centres undefined)	mHTT-CaM PPI inh 57
O=C(c1cc2ccccc2o1)N1CCN(Cc2ccsc2)CC1	none
COc1cc(C=C2SC(=S)N(c3ccc4c(c3)OCO4)C2=O)cc(OC)c1OC	none
CC(C)C1C(=O)N(Cc2cn(CC3CCCCC3)nn2)CCS(=O)(=O)N1Cc1ccc(-c2ccc(F)nc2)cc1 (centres undefined)	none
CCSC1=N/C(=C/c2ccc(N(CC)CC)cc2OC)C(=O)S1	mHTT-CaM PPI inh 84.0
Cc1ccc(O)c(CN2CCCn3cccc3C2c2cccc(O)c2)c1 (centres undefined)	mHTT-CaM PPI inh 100
CN(C)c1ncncc1N1CCC(C(=O)N2CCC(Cc3ccccc3)CC2)CC1	mHTT-CaM PPI inh 50
CN(c1ccc(Cl)cc1)c1cc2c(c3c1ccn3C)C1CCC2O1 (centres undefined)	mHTT-CaM PPI inh 100
O=C(Nc1ccc2cn[nH]c2c1)c1ccc([N+](=O)[O-])o1	none
CCOC(=O)c1cc(-c2ccccc2)sc1NC(=O)CSc1nnc(-c2ccco2)o1	none (no result: mHTT-CaM PPI inh)
O=C(Cn1c2c(c3ccccc31)CCC2)Nc1ccc(Cn2cccn2)cc1	none
c1ccc(N2CCN(c3ncc4c(n3)CCN(Cc3ccc5c(c3)OCCO5)C4)CC2)cc1	none
O=C(CCc1csc(NC(=O)c2ccc(F)cc2)n1)NCc1nc2ccccc2[nH]1	none
CCc1nc2ccc(-c3noc(-c4ccoc4)n3)cc2n1CC	none
O=S(=O)(Cc1ccc(C(F)(F)F)cc1)c1c[nH]c2ccccc12	none
O=[N+]([O-])c1ccc(N2CCN(S(=O)(=O)Cc3ccccc3)CC2)cc1NCc1ccccc1	none
C=CCn1c(Br)nc2c1c(=O)n(CC(N)=O)c(=O)n2C	none
CC(=O)c1cccc(NC2OC(=O)c3ccccc32)c1 (centres undefined)	none
CCCNC(=O)c1nc(C)n(C2CCN(C)CC2)c1C	none
O=C(NCCc1ccccn1)c1cccc(N2CCNC(c3ccccc3)C2)n1 (centres undefined)	none
C[n+]1ccc(/C=C/c2ccccc2F)c2ccccc21	none
NS(=O)(=O)c1ccc(Nc2nc(-c3cccnc3)cs2)cc1	none
CCc1onc(C)c1C1CCCN1Cc1ccc(O)cc1 (centres undefined)	none
CCCCNC(=O)C1CC(=O)N(CCc2c[nH]c3ccc(Cl)cc23)C1 (centres undefined)	none
CC(=O)NC(c1cccs1)c1cc([N+](=O)[O-])c2cccnc2c1O (centres undefined)	mHTT-CaM PPI inh 100
CCN(CC)CC(O)Cn1c(C)c(C)c2ccccc21 (centres undefined)	none
O=C(CCS(=O)(=O)Cc1ccccc1)Nc1nc2c(Cl)cccc2s1	none
O=C(COc1ccc(Cl)cc1)N1CCN(c2nc(CN3CCOCC3)cs2)CC1	none
O=C(Nc1nccs1)c1ccc2nc(-c3ccco3)c(-c3ccco3)nc2c1	mHTT-CaM PPI inh 93
Cc1cc(C2CCCN2Cc2ccc(OC(C)C)cc2)on1 (centres undefined)	none
COCCNC(=O)CCC(=O)N1CCCn2nc(-c3cccn3C)cc21	none
CCn1c(C(=O)N2CCN(Cc3ccccc3)CC2)cc2sccc21	mHTT-CaM PPI inh 57
Cc1cccc(NC(=O)N2CCCC2c2ccccc2C)c1 (centres undefined)	none
CCOc1cc2c(c([N+](=O)[O-])c1)NC(c1ccc(Br)cc1)C1CC=CC21 (centres undefined)	none
Cc1ccc(-c2cn3cc(C(=O)NC(C)c4cccnc4)ccc3n2)cc1C (centres undefined)	mHTT-CaM PPI inh 53
O=C(Oc1ccc(Cl)cc1Cl)c1cccnc1SCCS(=O)(=O)c1ccc(C(F)(F)F)cn1	none (no result: mHTT-CaM PPI inh)
CC1=C(C(=O)Nc2ccc(F)c(F)c2)C(c2ccccc2F)NC(=O)N1 (centres undefined)	none
Nc1cc(C2CCN(C(=O)c3c(F)cccc3F)CC2)no1	none
